About 2,000 (36%) of roughly 5,500 compounds were called active. Inconclusive results (about 18%) are left out. No stated cut-off is given here; in the data, active means normalized growth mostly below about 0.91 (no sharp cut-off); inconclusive means no clear call, values can overlap the other calls; inactive means mostly above about 0.92. This is one part of the list.
Experiment: chemical genetic growth profiling, strain panel (AID 1159580);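 further: tested at 20 µM; growth read once vehicle control cultures reached saturation at 30 °C; 1 = growth at the plate median or of vehicle wells; lower values mean less growth of the strain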
Conditions: S. cerevisiae deletion strains, growth OD

Measured: normalized growth

COc1ccc(-c2coc3cc(OC(C)=O)cc(OC(C)=O)c3c2=O)cc1
inactive: locus YAL021C, strain ccr4, hits give low values 0.964 | locus YAL026C, strain drs2, hits give low values 0.949 | locus YAL030W, strain snc1, hits give low values 0.958 | locus YBL061C, strain skt5, hits give low values 0.96 | locus YBR009C, strain hhf1, hits give low values 0.958 | locus YBR023C, strain chs3, hits give low values 0.967 | locus YBR171W, strain sec66, hits give low values 0.937 | locus YBR231C, strain swc5, hits give low values 0.957 | locus YBR279W, strain paf1, hits give low values 0.984 | locus YCL011C, strain gbp2, hits give low values 0.919 | locus YCL016C, strain dcc1, hits give low values 0.925 | locus YCL061C, strain MRC1, hits give low values 0.96 | locus YCL069W, strain vba3, hits give low values 0.953 | locus YCR088W, strain abp1, hits give low values 0.968 | locus YDL005C, strain med2, hits give low values 0.961 | locus YDL040C, strain nat1, hits give low values 0.983 | locus YDR001C, strain nth1, hits give low values 0.939 | locus YDR069C, strain doa4, hits give low values 0.92 | locus YDR137W, strain rgp1, hits give low values 0.871 | locus YDR159W, strain sac3, hits give low values 0.953 | locus YDR195W, strain ref2 1.01 | locus YDR297W, strain sur2, hits give low values 0.985 | locus YDR335W, strain msn5, hits give low values 0.967 | locus YEL003W, strain gim4, hits give low values 0.977 | locus YEL037C, strain rad23, hits give low values 0.972 | locus YEL061C, strain CIN8 (second series), hits give low values 0.965 | locus YER015W, strain faa2, hits give low values 0.951 | locus YER016W, strain bim1, hits give low values 0.972 | locus YER111C, strain swi4, hits give low values 0.968 | locus YER155C, strain BEM2 (second series), hits give low values 0.878 | locus YFR010W, strain ubp6, hits give low values 0.955 | locus YGL167C, strain pmr1, hits give low values 0.965 | locus YGL173C, strain kem1, hits give low values 0.922 | locus YGL227W, strain vid30, hits give low values 0.955 | locus YGL240W, strain doc1, hits give low values 0.961 | locus YGL253W, strain hxk2, hits give low values 0.925 | locus YHR013C, strain ard1, hits give low values 0.902 | locus YHR027C, strain rpn1, hits give low values 0.951 | locus YJL092W, strain hpr5, hits give low values 0.923 | locus YJL095W, strain BCK1 (second series), hits give low values 0.963 | locus YJL115W, strain asf1, hits give low values 0.914 | locus YJL154C, strain vps35, hits give low values 0.97 | locus YJL164C, strain tpk1, hits give low values 0.935 | locus YJL166W, strain qcr8, hits give low values 0.944 | locus YJL187C, strain SWE1, hits give low values 0.961 | locus YKL160W, strain elf1, hits give low values 0.988 | locus YKR026C, strain gcn3, hits give low values 0.965 | locus YKR091W, strain srl3, hits give low values 0.958 | locus YLL001W, strain dnm1, hits give low values 0.929 | locus YLL026W, hits give low values 0.967 | locus YLL041C, strain sdh2, hits give low values 0.963 | locus YLR027C, strain aat2, hits give low values 0.936 | locus YLR221C, strain rsa3, hits give low values 0.922 | locus YLR258W, strain gsy2, hits give low values 0.964 | locus YLR262C, strain YPT6 (second series), hits give low values 0.889 | locus YLR320W, strain mms22, hits give low values 0.927 | locus YLR342W, strain FKS1, hits give low values 0.968 | locus YLR357W, strain rsc2, hits give low values 0.981 | locus YLR370C, strain arc18, hits give low values 0.954 | locus YLR384C, strain iki3, hits give low values 0.968 | locus YML120C, strain ndi1, hits give low values 0.925 | locus YMR058W, strain fet3, hits give low values 0.935 | locus YMR125W, strain sto1, hits give low values 0.914 | locus YMR129W, hits give low values 0.966 | locus YMR205C, strain PFK2, hits give low values 0.91 | locus YMR231W, strain pep5, hits give low values 0.978 | locus YNL209W, strain ssb2, hits give low values 0.963 | locus YNL248C, strain rpa49, hits give low values 0.967 | locus YNL322C, strain KRE1 (second series), hits give low values 0.923 | locus YNR049C, strain mso1, hits give low values 0.954 | locus YOR001W, strain rrp6, hits give low values 0.971 | locus YOR070C, strain gyp1, hits give low values 0.972 | locus YOR080W, strain dia2, hits give low values 0.955 | locus YOR083W, strain WHI5, hits give low values 0.976 | locus YOR106W, strain vam3, hits give low values 0.928 | locus YOR265W, strain rbl2, hits give low values 0.963 | locus YOR270C, strain vph1, hits give low values 0.834 | locus YPL051W, strain arl3, hits give low values 0.959 | locus YPL078C, strain atp4, hits give low values 0.968 | locus YPL106C, strain sse1, hits give low values 0.913 | locus YPL240C, strain hsp82, hits give low values 0.956
active: locus YDR334W, strain swr1, hits give low values 0.887 | locus YDR392W, strain spt3, hits give low values 0.576 | locus YHR142W, strain chs7, hits give low values 0.874 | locus YJL129C, strain trk1, hits give low values 0.861 | locus YNL071W, strain lat1, hits give low values 0.845

Reference: PubChem BioAssay AID1159580 (chemical genetic matrix, 2015)
